Drawing on PubChem BioAssay, this text covers z-score for 15 molecules.

Assay [1] can be described thus: A549 cell viability effects, profiling panel, calcein-AM fluorescence, 48 h, basal (AID 1162). Conditions: higher = more signal.
The nature of assay [2]: adipocyte viability effects, profiling panel, cell-based, 3T3-L1 adipocytes, calcein-AM fluorescence, 48 h, basal (AID 1163). The note with it: 3T3-L1 adipocytes viability, higher = more signal.
Assay [3] in a line: HepG2 cell viability effects, profiling panel, calcein-AM fluorescence, 48 h, basal (AID 1164). Conditions: higher = more signal.
Assay [4] can be described thus: MM1S cell viability effects, profiling panel, calcein-AM fluorescence, 48 h, basal (AID 1165).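 Note: viability of MM1S multiple myeloma cells under basal unstimulated conditions.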 Conditions: higher = more signal.
Assay [5] is described as follows: basal RPMI8226 viability, no added stimulus, profiling panel, cell-based, calcein-AM fluorescence, 48 h, PK04 Diversity Set (AID 1166).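 Note: cells grown under basal conditions without added stimulus.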 Conditions: RPMI8226 myeloma viability, higher = more signal.
The nature of assay [6]: basal HepG2 mitochondrial membrane potential changes, profiling panel, cell-based, JC-1 fluorescence, 24 h, 100 nL compound (AID 1167). The note with it: higher = more signal.
The nature of assay [7]: basal 3T3-L1 adipocyte mitochondrial potential changes, profiling panel, cell-based, JC-1 fluorescence, 3T3-L1 adipocytes, 24 h, 100 nL compound (AID 1168). Conditions: JC-1 mitochondrial fluorescence, higher = more signal, called active from +8 up or from −8 down.
A short description of assay [8]: basal RPMI8226 mitochondrial membrane potential changes, profiling panel, cell-based, JC-1 fluorescence, 24 h, 100 nL compound (AID 1169). The note with it: RPMI8226 myeloma, JC-1 mitochondrial potential fluorescence, higher = more signal.
A short description of assay [9]: basal MM1S mitochondrial membrane potential changes, profiling panel, cell-based, JC-1 fluorescence, 24 h, 100 nL compound (AID 1170). The note with it: higher = more signal.
A short description of assay [10]: A549 lung cancer cell viability effects, profiling panel, resazurin fluorescence, 24 h, PK04 Diversity Set (AID 1171). Conditions: higher = more signal, called active from +8 up or from −8 down. (In general: The colour change of resazurin is a common sign of viable cells or microbes.)

Active and inactive are the calls of the source.
Note: test concentration not given here.

With `COC(=O)[C@@]1(Cc2ccc(F)cc2)[C@H]2c3cc(C(=O)N(C)C)n(CCF)c3C[C@H]2CN1C(=O)c1ccccc1`, the z-score is -0.063 in assay [1]; -0.138 in [2]; 0.121 in assay [3]; 0.066 in [4]; 0.266 in [5]; -0.0126 in [6]. Also, the z-score was 0.696 (inactive) in assay [7], -0.37 in assay [8], 0.328 in assay [9] and -0.957 (inactive) in assay [10].

Take `C[N+](C)(C)CCCC[C@@H]1NC(=O)[C@H]2C[C@@H](C(=O)O)[C@@H](c3ccc(O)cc3)N2C1=O`: the z-score in assay [1] is 0.434; in assay [2], 0.291; in assay [3], 0.0336; in [4] it was -3.12; in assay [5], 0.442; in [6] it was 1.93. In addition, the z-score was -0.301 (inactive) in assay [7], -0.2 in assay [8], -1.26 in assay [9] and 0.554 (inactive) in assay [10].

For `COCCOC(=O)N1C(=O)[C@@]2(c3cc(C#CCNC(N)=O)ccc31)[C@H](c1ccccc1OCCO)N1[C@H](c3ccccc3)[C@H](c3ccccc3)OC(=O)[C@H]1[C@@H]2C(=O)N1CCCCCCC1`, the z-score in assay [1] is -0.396; in assay [2], -0.0319; in assay [3] it was 0.371; in [4], -1.22; in [5], 0.56; in [6], -1.51. In addition, the z-score is -1.3 (inactive) in assay [7], -0.441 in assay [8], -0.911 in assay [9] and 0.519 (inactive) in [10].

Turning to `C=CCC(OC(C)=O)[C@@H]1[C@@H](N(Cc2cccc3ccccc23)C(=O)c2ccc(C)cc2)c2cc(OCCCO)ccc2N1C(=O)Cc1ccc2ccccc2c1` (stereo not given in full), the z-score in [1] was 0.396; in assay [2], 1.05; in assay [3], 1.55; in [4] it was 0.83; in assay [5], 0.986; in assay [6], 3.54. In addition, the z-score in assay [7] was 0.598 (inactive); in assay [8], 0.152; in assay [9], -0.984; in assay [10], 0.433 (inactive).

`COC(=O)C(CC#Cc1ccc2c(c1)[C@]1(C(=O)N2)[C@H](C(=O)N2CCCCCCC2)[C@H]2C(=O)O[C@H](c3ccccc3)[C@H](c3ccccc3)N2[C@@H]1c1ccc(OCCO)cc1)C(=O)OC`: the z-score in [1] was -0.369; in [2] it was 0.231; in assay [3] it was 0.0259; in [4], -0.236; in assay [5], 0.164; in assay [6], -0.738. Moreover, the z-score is -2.32 (inactive) in assay [7], -1.04 in assay [8], -1.44 in assay [9] and 1.29 (inactive) in assay [10].

As to `C=CCNC(=O)[C@@H]1[C@H]2C(=O)O[C@H](c3ccccc3)[C@H](c3ccccc3)N2[C@H](c2ccc(OCCO)cc2)[C@@]12C(=O)Nc1ccc(C#CCNC(N)=O)cc12`, the z-score was -0.842 in [1]; 0.274 in assay [2]; -0.397 in [3]; 0.0041 in assay [4]; 0.155 in [5]; -0.921 in assay [6]. Further, the z-score in assay [7] was -0.962 (inactive); in assay [8], 0.672; in assay [9], 1.23; in assay [10], 0.36 (inactive).

For the molecule `O=C(c1ccccc1)N1Cc2ccccc2C[C@@]2(N=C(c3ccc(OCCCO)cc3)O[C@H]2c2ccccc2)C1=O`, the z-score in assay [1] is -1.12; in [2], 0.862; in assay [3], -1.18; in assay [4], -3.31; in assay [5] it was -4.05; in assay [6], -1.68. Besides, the z-score in [7] was 0.471 (inactive); in assay [8], -1.25; in assay [9], -2.14; in assay [10] it was -2.63 (inactive).

As to `COCCCNC(=O)[C@@]1(CCC(=O)OC(C)(C)C)N=C(c2ccc(OCCCO)cc2)O[C@H]1c1ccccc1`, the z-score in assay [1] is 0.899; in assay [2] it was -0.0512; in [3] it was 0.317; in assay [4], 0.32; in [5] it was 0.678; in assay [6] it was 0.842. Moreover, the z-score was 2.11 (inactive) in assay [7], 0.721 in assay [8], -1.08 in [9] and -0.376 (inactive) in assay [10].

In the case of `COc1cc(Cc2cc3c(c(CCc4ccccc4)n2)[Si](C(C)C)(C(C)C)O[C@H]3c2ccccc2)cc(OC)c1OC`, the z-score was -4.59 in [1]; -0.515 in [2]; -3.15 in assay [3]; -3.14 in [4]; -3.71 in assay [5]; -3.44 in [6]. The z-score in assay [7] was 0.0754 (inactive); in assay [8], -0.548; in [9], -0.663; in assay [10], -1.24 (inactive).

`C=CCNC(=O)[C@@H]1[C@H]2C(=O)O[C@H](c3ccccc3)[C@H](c3ccccc3)N2[C@H](c2ccc(OCCO)cc2)[C@@]12C(=O)N(C(=O)OCCOC)c1ccccc12`: the z-score in assay [1] is -0.514; in assay [2], 0.484; in assay [3], 0.332; in assay [4], 0.374; in assay [5] it was -0.562; in assay [6], 2.15. Also, the z-score in assay [7] is 0.89 (inactive); in [8] it was -1.05; in assay [9] it was 0.332; in assay [10], -0.0659 (inactive).

Take `O=C(NC1CC1)[C@@H]1c2ccccc2C(=O)N(C2CCCCC2)[C@H]1c1ccc(CO)cc1`: the z-score was 1.35 in [1]; -0.27 in [2]; 1.12 in [3]; -0.856 in assay [4]; -0.591 in [5]; 1.38 in [6]. The z-score is -0.724 (inactive) in assay [7], 0.512 in [8], -0.256 in assay [9] and 0.0989 (inactive) in [10].

Regarding `N#Cc1ccc(NN2C(C(O)c3ccc(B(O)O)cc3)C=CC3CN(c4ccccc4)C(=O)C32)cc1` (stereo not given), the z-score in assay [1] was 0.222; in assay [2], -0.463; in assay [3] it was -0.35; in [4], -0.104; in [5], -1.29; in assay [6], -2.14. For the same molecule, the z-score in [7] is -0.643 (inactive); in assay [8] it was -0.0762; in assay [9], -0.696; in assay [10], 0.238 (inactive).

With `COC(=O)C[C@H]1O[C@]2(C(=O)N(C)c3ccccc32)[C@@H](C)[C@@H]1[Si](C)(C)c1ccccc1`, the z-score in assay [1] is -0.843; in assay [2] it was 1.01; in [3], -1.05; in assay [4], -0.344; in assay [5] it was -0.0598; in assay [6] it was -0.57. Besides, the z-score in [7] was 0.611 (inactive); in assay [8], -0.0109; in assay [9], 0.425; in [10], 1.38 (inactive).

On to `COc1cc2c(cc1OC)CN(C(=O)[C@@H]1[C@H]3C(=O)O[C@H](c4ccccc4)[C@H](c4ccccc4)N3[C@H](c3ccc(O)cc3)[C@@]13C(=O)Nc1ccc(C#CC4=CCCCC4)cc13)CC2`, for which the z-score in assay [1] was 0.434; in assay [2], 0.641; in assay [3], 0.618; in assay [4] it was -0.126; in [5], -1.58; in assay [6], -0.948. Moreover, the z-score in assay [7] is 0.165 (inactive); in [8], -0.733; in assay [9], 0.328; in assay [10] it was 0.175 (inactive).

In the case of `C=CCNC(=O)[C@H]1[C@@H]2C(=O)O[C@@H](c3ccccc3)[C@@H](c3ccccc3)N2[C@@H](c2ccc(OCCO)cc2)[C@]12C(=O)N(C(=O)OCCOC)c1ccc(C#CCC(C(=O)OC)C(=O)OC)cc12`, the z-score is 1.32 in [1]; 0.0681 in [2]; 0.811 in assay [3]; 0.495 in assay [4]; -0.749 in assay [5]; -0.517 in assay [6]. Besides, the z-score in [7] is 0.566 (inactive); in assay [8], -0.82; in assay [9], -1.58; in assay [10] it was -0.0048 (inactive).
